# AMA1-RON2 inh: qHTS for Inhibitors of AMA1-RON; Towards Development of Antimalarial Drug Lead: Primary Screen; Plasmodium falciparum AMA1 (3D7) - RON2 peptide interaction; AlphaScreen AMA1-biotinylated RON2 peptide binding; Potency, µM (doses to about 58.2 µM), for the others: at the highest dose activity change, negative = inhibition, hits mostly inhibitors; 360,000 tested, 0.2% active; AID 720542, 2013;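 also: 0% = vehicle wells and -100% = peptide control; nearly all actives have a fitted effect of over 45% in size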
#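 AMA1 (3D7) with his tag at 25 nM final met compounds first, then biotinylated RON2 peptide at 25 nM; detection used donor plus acceptor beads, 10 µg/mL apiece, read by AlphaScreen after 30 min at room temperature.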
# NS1 inh: qHTS Assay for Inhibitors of Influenza NS1 Protein Function; Potency, µM (top dose mostly 46.1 µM), without a hit: at the highest dose activity, positive = more growth; 270,000 tested, 0.4% active; calls by dose curve; also: actives are rising curves; nearly all actives have a fitted effect of over 50% in size
#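 Read-out: OD600 growth recovery of NS1-expressing budding yeast. Cells grown overnight at 30C in -URA glucose medium, washed, resuspended and diluted 1:100 in 2% galactose assay medium, pH 6.0. Same strain lacking NS1 served as positive control.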
# Sm TGR block: qHTS Assay for the Inhibitors of Schistosoma Mansoni Peroxiredoxins. Schistosoma mansoni thioredoxin glutathione reductase (TGR), Q962Y6. purified TGR, DTNB reduction, TNB absorbance 405 nm. Potency, µM (highest dose often 114 µM), without a hit: at the top dose activity change, negative = inhibition, most hits filed as inhibitors. 360,000 tested, 3% active; also: % is scaled to controls: 0 for no effect and ±100 for the full control effect; nearly all actives have a fitted effect of over 60% in size
#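 Kinetic colorimetric format: TGR-catalysed, NADPH-driven DTNB reduction monitored via TNB absorbance. Enzyme dispensed at 20 nM; compound exposure 15 min at room temperature before reaction start.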
# Pf growth 96h: Primary qHTS for delayed death inhibitors of the malarial parasite plastid, 96 hour incubation; P. falciparum luciferase reporter growth, 96 h; Potency, µM (series often up to 28.7 µM), for inactives: at the top dose activity change, negative = inhibition, usual class: inhibitors; 320,000 tested, 6.9% active; AID 504834, 2011; also: % is scaled to controls: 0 for no effect and ±100 for the full control effect
#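 Luminescence readout: decreased luciferase signal marks inhibited growth of reporter-expressing P. falciparum in infected red cells (2% hematocrit, 0.05% parasitemia final), exposed to compound two generations (96 h, 37 C, 5% CO2).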
# Pf growth 48h: Primary qHTS for delayed death inhibitors of the malarial parasite plastid, 48 hour incubation; P. falciparum luciferase growth in erythrocytes, 48 h; Potency, µM (series often up to 28.7 µM), for the others: top-dose activity change, negative = inhibition, hits mostly inhibitors; 310,000 tested, 5.9% active; also: % is scaled to controls: 0 for no effect and ±100 for the full control effect
#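 Erythrocytes infected with P. falciparum carrying an integrated firefly luciferase reporter (2% hematocrit, 0.1% parasitemia final) were exposed to compounds in RPMI 1640 with 0.5% Albumax at 37 C, 5% CO2. Growth inhibition was scored as reduced luminescence.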
# An asterisk follows results filed as active; ? = inconclusive; / = no result given; [ ] = dose if it differs, or a comment. The list is not random: actives were taken first. Their share in the collection is about 11%. Unless noted, calls follow the shape of the dose curve; as a rule, active = well fitted curve in the direction sought with a large enough effect; inconclusive = small, poorly fitted or top-dose-only effect, or another doubt; inactive = no such curve, though single readings can be large; an effect the other way counts as inactive or inconclusive. Potency is read from the fitted curve at half-maximal effect.
SMILES,AMA1-RON2 inh,NS1 inh,Sm TGR block,Pf growth 96h,Pf growth 48h
CCOC(=O)N1CCC(NC(=O)CCC(=O)c2ccccc2)CC1,1%,-5%,-2%,8.3µM*,-9%
CSCCC(NS(=O)(=O)c1ccc(C)cc1)C(=O)NC1CCCCCC1 (centres undefined),-5%,/,5%,?,9.3µM*
COc1cccc(-n2ccnc2SCC(=O)Nc2ccc(Cl)c(Cl)c2)c1,/,/,-1%,/,/
CCCCn1c(N)c(N(CCOC)C(=O)c2ccc3c(c2)C(=O)N(c2cc(C)ccc2C)C3=O)c(=O)[nH]c1=O,-7%,4%,-20%,43%,34%
CCOC(=O)c1cn(CC)c2cc(N3CCN(C)CC3)c(F)cc2c1=O,7%,4%,-12%,?,12µM*
Cc1cccc(-n2c(SCC(=O)N3CC(=O)Nc4ccccc43)nc3ccccc3c2=O)c1C,-19%,?,-19%,3.7µM*,?
COc1ccc2c3c([nH]c2c1)C1CC2C(CC(O)C(OC)C2C(=O)O)CN1CC3 (centres undefined),2%,-2%,-10%,3.7µM*,9.3µM*
Cc1ccc(-c2cc(C(=O)OCC(=O)N(C)C3CCS(=O)(=O)C3)c3ccccc3n2)o1 (centres undefined),4%,15%,14µM*,68%,51%
CS(=O)(=O)Nc1ccc(C(=O)Nc2ccccc2-c2ccccc2)cc1,-19%,-15%,2%,12µM*,?
N#CC(=C1C=C(Br)C(=NO)C=C1Cl)c1cccc2ccccc12,14µM*,/,/,/,/
Cc1csc(NC(=O)Nc2ccc(Cl)cc2)n1,-14%,0%,12%[11.4 µM],/,/
Cc1ccc(-n2c(SCC(=O)N3CC(=O)Nc4ccccc43)nc3ccccc3c2=O)cc1C,-5%,?,-2%,8.3µM*,10µM*
C=CCC(O)(CC=C)C(C)N (centres undefined),-1%,-4%,1%,6%,-13%
O=C(NCc1ccco1)C(=O)NCc1ccccc1Cl,-11%,3%,-5%,?,21%
Cc1cccc(OCC(=O)N2CCc3ccccc3C2)c1C,17%,/,/,/,/
COc1ccc(C(C[N+](=O)[O-])c2c(-c3ccccc3)cc3ccccn23)cc1OC (centres undefined),-9%,-71%,7.9µM*,?,?
CCCCC[C@@H](C)N1C[C@H](COCc2ccccc2)Oc2cc(N3CCC[C@H]3COC)ccc2S1(=O)=O,0%,/,/,/,/
CC(C)(CN1CCCC1)NC(=O)C1CCC(=O)N(CCCN2CCOCC2)C1 (centres undefined),7%,1%,-4%,15%,27%
Cc1snnc1C(=O)NC(=S)Nc1ccccc1,88%,-8%,8.9µM*,6%,88%
CCOc1ccc(/C=C2\SC(=O)N(CCNC(=O)C3COc4ccccc4O3)C2=O)cc1OC (centres undefined),-18%,8%,35µM*,-99%,?
COc1cc(C(C[N+](=O)[O-])c2c(-c3ccccc3)cc3ccccn23)cc(OC)c1OC (centres undefined),-3%,29%,8.9µM*,12µM*,/
CC(=O)c1ccc(NC(=O)CSc2nc(-c3ccc(C)cc3)nc3c2c(=O)n(C)c(=O)n3C)cc1,/,/,-1%,/,/
CC(C)c1ccc(O)c(O)c(=O)c1 (tested in a mixture with another compound),/,-65%,/,/,/
COc1ccc(C2CC(=O)N(CC(=O)Nc3cc(C)ccc3C)c3ccccc3S2)cc1 (centres undefined),/,/,3%,/,/
CC(C)(C)NC(=O)c1ccc2c(c1)C1C3CCC(C3)C1C(c1ccccc1)N2 (centres undefined),1%[11.6 µM],26%,3%,18%,?
SMILES,AMA1-RON2 inh,NS1 inh,Sm TGR block,Pf growth 96h,Pf growth 48h
O=C(Nc1cccc(F)c1)c1ccc(S(=O)(=O)N2CCCCC2)cc1,16%,-11%,-7%,-2%,?
CC(C)=NOc1cc(NC(=O)CCl)cc([N+](=O)[O-])c1,-3%,-27%,11µM*,?,?
CCCCC(CCC(=O)O)(C(=O)OCC)c1csc(Nc2ccc(C)cc2)n1 (centres undefined),7%,3%,-14%,4.7µM*,-1%
COc1ccc(-c2[nH]ncc2CN(C)Cc2cnccn2)c(OC)c1,70%,4%,/,5%,6%
Cc1cccn2c(=O)c3cc(C(=O)NCc4ccco4)c(=N)n(CCc4ccccc4)c3nc12,1%,-1%,?,0.59µM*,0.59µM*
Cc1ccccc1-c1nc(CS(=O)(=O)CC(=O)N2CCCCC2)c(C)o1,-9%,5%,22µM*,0%,23%
COC(=O)CNC(=O)Cn1c(=O)n(Cc2ccc(F)cc2)c(=O)c2sccc21,6%,?,8%,12µM*,44%
CCOC(=O)c1sc(NC(=O)C(OC(C)=O)c2ccccc2)nc1C (centres undefined),13%,-7%,5%,10µM*,-24%
CCCNC(=O)Cn1c(=O)oc2cc(S(=O)(=O)N3CCCC3)ccc21,-6%,-12%,2%,14%,18%
C/C(=N\NC(=O)Cc1c(F)cccc1Cl)c1cccnc1,52%,4%,4%,?,10%
Cn1cccc1CC(=O)NNC(=S)NC(=O)c1ccc(F)cc1,64%,-1%,?,?,-7%
CC(C)CNC(=O)c1ccc2c(c1)C(=O)N(Cc1ccco1)C2=O,0%,-3%,-2%,-18%,-2%
O=C1C2C3C=CC(C3)C2C(=O)N1c1cccc2cccnc12 (centres undefined),-1%,7%,9%,5.9µM*,0%
O=C1/C(=C/c2cccs2)Cc2ccccc21,7%[11.6 µM],-14%,-1%,-26%,23%
Cc1cc(Cl)ccc1NC(=O)C1CCN(S(=O)(=O)c2ccc3[nH]c(=O)ccc3c2)CC1,/,/,2%,/,/
CN(Cc1ccccc1)CC(O)COc1ccc(CNCCOc2cccnc2)cc1 (centres undefined),-2%,3%,-30%,?,13µM*
CCN(C(=S)Nc1cccnc1)c1ccccc1,0%,5%,25µM*,93%,3%
C/C(=N\NC(=O)c1nnn(-c2nonc2N)c1-c1ccc2c(c1)OCO2)c1ccc(F)cc1,-1%,12%,-6%,4.7µM*,?

# Assay outcomes: PubChem, National Center for Advancing Translational Sciences (NCATS)
